Assay results taken from the supplement of paper PMC10338343.
± gives the standard deviation. Whole data set: some 5,500 sequences, median “pre-steady-state target cleavage rate” near 0.1, cut for the highest 2% near 0.64. Only a selection was taken, and the highest values are over-represented in it overall.

Test system: MIWI (PIWIL1) piRISC loaded with piRNA #2 (30 nt)
Assay: pre-steady-state target cleavage rate (min^-1); MIWI and MILI are mouse PIWI proteins and EfPiwi is from a freshwater sponge; tags in brackets are library labels; higher = faster piRNA-guided slicing of the target
Settings: guide: piRNA #2 5'p-UUAGGUAACCCAGUAGAUCCAGAGGAAUUC; auxiliary factor: 500 nM mouse GTSF1
Protocol: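 Cleave-'n-Seq: a library of target RNAs (target site embedded in constant flanks, ACAGCATTCCGCGTTAGTGATATCCG... 5' flank; DNA-blocked outside the site) at 0.1 nM was incubated with 1 nM active mouse MILI or MIWI piRISC (synthetic 5'-monophosphorylated piRNA guide) with or without 500 nM mouse GTSF1 at 33 °C for 1 min to 16 h. Uncleaved targets were sequenced and normalised to non-target controls, and the pooled three trials were fitted to a burst-and-steady-state model to give the pre-steady-state cleavage rate (min^-1; k3 is constrained to at most 1e-4). Sequence is the target site only; target names encode pairing extent (gX:gY) and contiguous / 1-mismatch / 2-mismatch / bulge geometry. Fits with R² ≤ 0 are excluded.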

Sequence	pre-steady-state target cleavage rate
CUUUUCCUCUGGAACUAGUGGGUUACCUAA	0.204 ± 0.025
GAAUUCCACUGGAUCUACUGGGUUACGUAA	0.803 ± 0.043
CUUUACCUCUGGAUCUACUGGGUUUCCUAA	0.167 ± 0.029
CUAUUCCUCUGGAACUACUGGGUUACGUAA	0.47 ± 0.031
CAAUUCCUCAGGAUCUACUGGGUUACCUAA	0.695 ± 0.062
GAAUUGCUCAGGAUCUACUGGGUUACCUAA	0.168 ± 0.037
GAUUUCCUCUGGUUCUACUGGGUUACCUAA	0.524 ± 0.046
CUUAUCCUCUCGAUCAACUGGGUUACCUAA	0.508 ± 0.033
GAAUUCCUCUCGAUCAACUGGGUUACCUAA	0.63 ± 0.051
CUUUUCCACUGGAUCUACAGGGUUACCUAA	0.248 ± 0.016
CUAUUCCUCAGGUUCUACUGGGUUACCUAA	0.584 ± 0.05
GAAUUCCUCUGGAUCUACUGGGUUACCUGAA	0.735 ± 0.26
CUAUUCCUCUUGAUCUACUGGGUUACCUAA	0.767 ± 0.04
CUUUUCCUCUUGAUCUACUGGGUUACCUAA	0.705 ± 0.039
CUUAUCCUCUGGAUCUACUGGGUUAUCCUAA	0.413 ± 0.057
CUUAACCUCUGGAACUACUGGGUUAGCUAA	0.103 ± 0.016
CUUAUCCUCUCGAUCUACUGGGUUACCAAA	0.542 ± 0.041
CUUAAGGUCUUGGAUCUACUGGGUUACCUAA	0.291 ± 0.03
CUUAAGGAGACCUUCCUACUGGGUUACCUAA	0.00294 ± 0.0029
CUAUUCCUCUGAGAUCUACUGGGUUACCUAA	0.471 ± 0.042

Sequence	pre-steady-state target cleavage rate
CUUAUCCUCUGGAUCUACUGUGUUACCUAA	0.722 ± 0.074
CUUAAGGAGUGGAUCUACACCGUUACCUAA	0.0034 ± 0.0022
GAAUUCCUCUGGAUCUACUGUGGUUACCUAA	0.00388 ± 0.0038
CUUUUCCUCAGGAUCUACUGGGUUACCUAA	0.578 ± 0.054
CUUUUCCUCUGGAUCUACUGAGUUACCUAA	0.727 ± 0.048
CAAUUCCUCUGCAUCUACUGCGUUACCUAA	0.666 ± 0.058
CUAUUCCUCUGGUUCUACUGGGUAACCUAA	0.156 ± 0.033
GAAUUCCUCUGGAUCUUCUGGGUUACCUAA	0.274 ± 0.047
CUUAUCCUCUGGAUGCUACUGGGUUACCUAA	0.277 ± 0.034
CUUAAGGUCUGGAUCUACAGGGUUACCUUA	0.0564 ± 0.011
CUUAAGGUCUGGAUCUACUGCGUUUCCUAA	0.0557 ± 0.014
CUAUUCCUCUGGAUCAACUGGGUUACCUAA	0.44 ± 0.051
GAAUUCCUCUGGAUCUACUGGGUUAGCCUAA	0.299 ± 0.036
CUUAACCCUGGAUCUACUGGGUUACCUAA	0.326 ± 0.033
CAAUUCCUCUCGAUCUACAGGGUUACCUAA	0.546 ± 0.038
CAAUUCCUCUGGUUCUACUGGGUAACCUAA	0.162 ± 0.032
CUAUUCCUCUGGUUCUACUGGGUUUCCUAA	1.05 ± 0.44
CUUAUCCUCUCGAUCUACUGGGUUACCUAA	0.561 ± 0.04
CAAUUCCUCAGGAUCUACUGGGUAACCUAA	0.336 ± 0.056
CUUUUCCUCUGGAUCUACUGGGUUACCAUA	0.437 ± 0.048
